FXN GAA850 act – FXN promoter activators, primary screen, cell-based, luciferase luminescence, HEK293 lucGAA850; HEK293 lucGAA850 FXN promoter luciferase reporter, 24 h; percent of 10 µM SAHA response; activation, % at 6 µM; 0.56% of 360,000 active; AID 540364, 2011;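 active = activation above the average of all compounds screened plus 3 SD, cutoff fixed separately per campaign, cut at about 7.5% in these data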
MITF act – activators of MITF-driven TRPM1 promoter reporter, primary screen, cell-based, SK-MEL-5, luciferase, single point | activation, % at 12.5 µM | 0.75% of 300,000 active | SK-MEL-5 TRPM1-promoter luciferase, 24 h; % of positive control, neutral wells = 0;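 active = mean activation of at least 80% with every replicate also reaching 80%; inconclusive = mean reaches 80% but some replicate falls short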
AHR act – AHR activators, primary screen, cell-based, luminescence, luciferase reporter, human. 2.5% of 320,000 active. Aryl hydrocarbon receptor (Homo sapiens), P35869. activation, % at 5 µM. AHR-responsive luciferase reporter cells. AID 2796, 2010; in the data active = activation above about 47%
Target sequence (P35869 whole entry, looked up): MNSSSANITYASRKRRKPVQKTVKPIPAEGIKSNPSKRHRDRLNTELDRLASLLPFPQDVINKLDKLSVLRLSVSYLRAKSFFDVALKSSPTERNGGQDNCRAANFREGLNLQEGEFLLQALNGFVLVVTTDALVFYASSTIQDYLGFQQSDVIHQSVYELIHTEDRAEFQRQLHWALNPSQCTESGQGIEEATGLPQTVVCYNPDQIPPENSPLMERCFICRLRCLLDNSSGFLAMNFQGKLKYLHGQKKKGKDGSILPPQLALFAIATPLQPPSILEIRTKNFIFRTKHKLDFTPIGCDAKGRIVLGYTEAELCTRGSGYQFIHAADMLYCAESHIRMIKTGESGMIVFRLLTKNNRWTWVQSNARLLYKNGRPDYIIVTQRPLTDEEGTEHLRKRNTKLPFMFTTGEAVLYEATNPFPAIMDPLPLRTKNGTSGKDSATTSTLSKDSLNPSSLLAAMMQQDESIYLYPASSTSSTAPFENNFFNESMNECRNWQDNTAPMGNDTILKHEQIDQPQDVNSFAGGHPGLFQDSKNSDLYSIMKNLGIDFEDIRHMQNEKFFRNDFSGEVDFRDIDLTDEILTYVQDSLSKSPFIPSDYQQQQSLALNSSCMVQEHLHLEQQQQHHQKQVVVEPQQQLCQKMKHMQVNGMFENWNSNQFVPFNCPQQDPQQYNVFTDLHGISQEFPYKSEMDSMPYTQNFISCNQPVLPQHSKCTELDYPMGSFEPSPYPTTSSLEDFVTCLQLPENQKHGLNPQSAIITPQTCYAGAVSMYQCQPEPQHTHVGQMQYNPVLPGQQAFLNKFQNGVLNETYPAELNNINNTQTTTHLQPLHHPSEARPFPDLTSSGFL
Wnt bcat act – Wnt/beta-catenin pathway activators, primary screen, cell-based, plate reader, single point; Wnt/beta-catenin reporter cell assay, activator; activation, % at 9.35 µM; 1.2% of 300,000 active; AID 743398, 2014; in the data active = activation above about 30%, passing the limit was not always enough; inconclusive = no clear call, values can overlap the other calls
esBAF inh – Bmi1 luciferase reporter increase in mESCs, primary screen, esBAF inhibitor project, mouse ES cells, Bmi1 luciferase knock-in, single point. 24 h; 100% = twice the neutral-well signal. reporter increase, % at 12.5 µM. 2% of 350,000 active. AID 602393, 2012; in the data active = activation above about 40%; inconclusive = no clear call, values can overlap the other calls;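 also: a rise in the Bmi1 reporter signal indicates esBAF inhibition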
Each line names hits and unclear results; the compound was inactive in the other large screens; ! = not confirmed by another sample. The list is not random: actives were taken first. Their share in the collection is about 4.2%.

Fc1ccc(Br)cc1C1C=C(c2cccnc2)Nc2ncnn21 (configuration not stated)	AHR act 59 (no result: Wnt bcat act)
CCOc1ccc(C2c3[nH]c4ccccc4c3CCN2C(=O)Cn2cncn2)cc1 (configuration not stated)	AHR act 68 (no result: Wnt bcat act)
CC(C)c1ccc2c(c1)C(c1cccs1)=NNC(c1ccncc1)=N2	none
COc1cccc(C(=O)Nc2ccc3c(c2)OC[C@H](C)N(C)C[C@H](C)[C@H](OC)CN(C)C3=O)c1	none (no result: FXN GAA850 act, MITF act, AHR act, Wnt bcat act)
Cc1ccnc(Nc2nc(-c3sc(C)nc3C)cs2)c1	esBAF inh 43.0 (no result: MITF act)
CCN(CC)c1ccc(Nc2nc(-c3cccnc3)cs2)cc1	MITF act 111.6, esBAF inh 59.5
C=CCNc1nc(-c2ccc(Cl)cc2)cs1	MITF act 134.2 (no result: Wnt bcat act, esBAF inh)
COCCNC[C@H]1[C@@H](c2ccccc2)[C@@H](CO)N1c1nc(C)c(C)s1	none (no result: FXN GAA850 act, MITF act, AHR act, Wnt bcat act)
O=C(Nc1ccc(Cl)cc1)c1ccc2ncsc2c1	AHR act 49, esBAF inh 65
NC(=O)c1ccccc1NC(=O)/C=C/c1ccccc1	Wnt bcat act 74 (no result: esBAF inh)
CCCCn1c2ccccc2c2nnc(SCC(=O)NC3=NN=C(c4ccccc4)CS3)nc21	AHR act 61 (no result: FXN GAA850 act, MITF act, esBAF inh)
CCCC(=O)c1ccc(N2CCN(S(=O)(=O)c3ccccc3)CC2)c(F)c1	none (no result: Wnt bcat act)
O=C(CCC1CCCCC1=O)c1ccccc1 (configuration not stated)	none (no result: Wnt bcat act)
O=C(CSCc1ccccc1Cl)N1CCN(c2ccccn2)CC1	esBAF inh 58 (no result: Wnt bcat act)
CN1[C@H](C(=O)NC2Cc3ccccc3C2)[C@@H](CO)[C@@H]2Cn3c(ccc(-c4cccnc4)c3=O)[C@@H]21	none (no result: FXN GAA850 act, MITF act, AHR act, Wnt bcat act)
O=c1[nH]c2ccccc2nc1/C=C/c1ccc(F)cc1	AHR act 74, esBAF inh 56
C[C@H]1CN([C@@H](C)CO)C(=O)CCCn2cc(nn2)CO[C@H]1CN(C)Cc1ccc2c(c1)OCO2	none (no result: FXN GAA850 act, MITF act, AHR act, Wnt bcat act)
CCOc1ccc2nc(NC(=O)CCn3cccc3)sc2c1	AHR act 59 (no result: MITF act)
Fc1ccc(-c2csc(-c3cccnc3)n2)cc1F	AHR act 67.6
O=C(NC1CC1)c1cccc(-c2cncc3nccn23)c1	none (no result: MITF act, AHR act)
O=C(C[C@H]1CC[C@@H](NC(=O)c2ccccn2)[C@H](CO)O1)NCc1cccc(F)c1	none (no result: FXN GAA850 act, MITF act, AHR act, Wnt bcat act)
c1ccc(-c2cncnc2)nc1	none
CCC(=O)N(C)C[C@H]1Oc2cc(-c3ccncc3)ccc2S(=O)(=O)N([C@@H](C)CO)C[C@@H]1C	none (no result: FXN GAA850 act, MITF act, AHR act, Wnt bcat act)
COc1cccc(C(=O)NC(=O)Nc2cc(C)on2)c1	MITF act 105, esBAF inh 56
CCCCCCSc1cc(-c2nc3cc(C)ccn3c2NCCCC)ccc1OC	none
CC(C)CC1C(C#N)=C(N)Oc2n[nH]c(-c3cccs3)c21 (configuration not stated)	Wnt bcat act 37.1 (no result: MITF act)
O=C(/C=C/c1cccs1)Nc1cccnc1	MITF act 92, AHR act 56 (no result: esBAF inh)
Cc1nn2c(NCc3ccccn3)cc(C(C)C)nc2c1-c1ccccc1	none (no result: esBAF inh)
O=C(C[C@@H]1C=C[C@@H](NS(=O)(=O)c2ccc(F)cc2)[C@@H](CO)O1)NC1CCCCC1	none (no result: FXN GAA850 act, MITF act, AHR act, Wnt bcat act)
C=CCn1cc(/C=C2\SC(N3CCOCC3)=NC2=O)c2ccccc21	AHR act 71.1 (no result: MITF act, esBAF inh)
CN1/C(=C\C(=S)NC(=O)c2ccccc2Cl)C(C)(C)c2ccccc21	none (no result: esBAF inh)
CC(C)NC(=O)Nc1ccc2c(c1)C(=O)N([C@@H](C)CO)C[C@H](C)[C@H](CN(C)C(=O)Nc1ccccc1)O2	none (no result: FXN GAA850 act, MITF act, AHR act, Wnt bcat act)
Cc1onc(-c2ccccc2)c1C(=O)NC1CCC(C)CC1 (configuration not stated)	Wnt bcat act 444
N#C[C@@H]1[C@@H](c2ccc(/C=C/c3ccccc3)cc2)[C@@H](CO)N1C(=O)C1CCC1	none (no result: FXN GAA850 act, MITF act, AHR act, Wnt bcat act)
CC(=O)Nc1ncc(Cc2cccc(Cl)c2Cl)s1	none
CSc1ccc(/C=N/N2CCN(C)CC2)cc1	Wnt bcat act 32.3
CNCc1ccccc1OCC(=O)Nc1ccccc1OC	AHR act 69 (no result: Wnt bcat act)
COc1ccccc1CNC(=O)C[C@H]1C=C[C@H](NC(=O)CN(C)C)[C@@H](CO)O1	none (no result: FXN GAA850 act, MITF act, AHR act, Wnt bcat act)
COc1ccc(NC(=O)Nc2ccccc2SC)cc1	Wnt bcat act 40
O=C(C[C@H]1CC[C@H]2[C@@H](COC[C@H](O)CN2C(=O)c2ccc(F)cc2)O1)N1CCOCC1	none (no result: FXN GAA850 act, MITF act, AHR act, Wnt bcat act)
CCCNC(=O)N1C[C@@H](C)[C@H](OC)CN(C)C(=O)c2ccc(NS(C)(=O)=O)cc2OC[C@H]1C	none (no result: FXN GAA850 act, MITF act, AHR act, Wnt bcat act)
COc1ccc(S(=O)(=O)N(C)C[C@@H]2Oc3ccc(NC(=O)Nc4ccc(F)cc4)cc3CC(=O)N([C@@H](C)CO)C[C@H]2C)cc1	none (no result: FXN GAA850 act, MITF act, AHR act, Wnt bcat act)
CO[C@H]1CN(C)C(=O)c2cc(NC(=O)c3ccc(F)cc3)ccc2OC[C@H](C)N(C(C)=O)C[C@@H]1C	none (no result: FXN GAA850 act, MITF act, AHR act, Wnt bcat act)
C/C(CC(=O)Nc1ccc(Cl)cc1Cl)=N\NC(=O)C(=O)NCCO	none (no result: esBAF inh)
CO[C@@H]1CN(C)C(=O)c2cc(NC(=O)C3CCCC3)ccc2OC[C@@H](C)N(S(=O)(=O)c2ccc(Cl)cc2)C[C@H]1C	none (no result: FXN GAA850 act, MITF act, AHR act, Wnt bcat act)
Cc1ccc(C(=O)/C=C/c2ccc(-c3ccc(C)cc3)o2)cc1	none (no result: esBAF inh)
CCOc1ccc(-c2cc(C(=O)Nc3ccc(F)cc3)[nH]n2)c(C)c1	esBAF inh 65 (no result: MITF act, AHR act)
O=C(Nc1ccc2nc(-c3ccc(Br)o3)[nH]c2c1)c1ccco1	esBAF inh 65 (no result: Wnt bcat act)
CCCN(C)C[C@@H]1OCCCC[C@H](C)Oc2ccc(NS(C)(=O)=O)cc2C(=O)N([C@@H](C)CO)C[C@H]1C	none (no result: FXN GAA850 act, MITF act, AHR act, Wnt bcat act)
COc1cccc2c(=O)c(C(=O)NCCc3ccccc3)c[nH]c12	esBAF inh 54.9 (no result: MITF act, AHR act)
Cn1c2ccc(Br)cc2c2nnc(SCC(=O)O)nc21	AHR act 54 (no result: MITF act)
CO[C@@H]1CN(C)C(=O)c2ccc(NS(C)(=O)=O)cc2OC[C@@H](C)N(C(=O)C2CCCCC2)C[C@H]1C	none (no result: FXN GAA850 act, MITF act, AHR act, Wnt bcat act)
Clc1ccc(CNc2ccccn2)cc1	none (no result: esBAF inh)
COc1ccc2c(C)cc(N3CCN(c4ccc(F)cc4)CC3)nc2c1	AHR act 69
